According to PubChem BioAssay (NCATS):
Inconclusive results are not listed. A call without a number means that no potency is given here. Active and inactive are the calls of the source. Calls follow the shape of the dose curve; as a rule, active = well fitted inhibition curve with a large enough effect; inconclusive = small, poorly fitted or top-dose-only effect; inactive = flat fitted curve, though single readings scatter.

How the values were obtained:
Assay in all cases: qHTS profiling for inhibitors of Plasmodium falciparum proliferation (AID 504749); also: nearly all actives have a fitted effect of over 60% in size
Conditions in all cases: P. falciparum in erythrocytes, SYBR Green DNA, 72 h; series mostly up to 28.7 µM
[1] = test system: CP268
How it was run: (§1)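 P. falciparum-infected erythrocytes (0.3% parasitemia, 2.5% hematocrit) incubated with compound 72 h at 37 C, 5% CO2. Parasite DNA detected by SYBR Green after lysis, overnight at room temperature; normalised to 0.29 uM artemisinin and DMSO.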

[2] = test system: CP269
How it was run: as §1

[3] = test system: CP286
How it was run: as §1

[4] = test system: CP291
How it was run: as §1

[5] = test system: CP297
How it was run: as §1

[6] = test system: CP305
How it was run: as §1

[7] = test system: CP315
How it was run: as §1

[8] = test system: CP325
How it was run: as §1

[9] = test system: CP329
How it was run: as §1

[10] = test system: CP335
How it was run: as §1
Potency is read from the fitted curve at half-maximal effect.

**Q.** How did the Potency [1] turn out when `COc1ccnc(CS(=O)c2nc3ccc(OC(F)F)cc3[nH]2)c1OC` (stereo not drawn) was run?
**A.** inactive

**Q.** And the Potency [2]?
**A.** inactive

**Q.** And the Potency [3]?
**A.** inactive

**Q.** What about the Potency [4] of the same compound?
**A.** inactive

**Q.** What about the Potency [5] of the same compound?
**A.** inactive

**Q.** And the Potency [6]?
**A.** inactive

**Q.** What about the Potency [7] of the same compound?
**A.** inactive

**Q.** And the Potency [8]?
**A.** inactive

**Q.** And the Potency [9]?
**A.** inactive

**Q.** What about the Potency [10] of the same compound?
**A.** inactive

**Q.** With `CS(=O)(=O)c1ccc(C2=C(c3ccccc3)C(=O)OC2)cc1` as the compound, how does the Potency [1] read?
**A.** inactive

**Q.** And the Potency [2]?
**A.** inactive

**Q.** And the Potency [3]?
**A.** inactive

**Q.** And the Potency [4]?
**A.** inactive

**Q.** What about the Potency [5] of the same compound?
**A.** inactive

**Q.** What about the Potency [6] of the same compound?
**A.** inactive

**Q.** And the Potency [7]?
**A.** inactive

**Q.** What about the Potency [8] of the same compound?
**A.** inactive

**Q.** What about the Potency [9] of the same compound?
**A.** inactive

**Q.** And the Potency [10]?
**A.** inactive

**Q.** How did the Potency [1] turn out when `O=C(O)c1nc(=O)[nH]c(=O)[nH]1` was run?
**A.** inactive

**Q.** What about the Potency [2] of the same compound?
**A.** inactive

**Q.** And the Potency [3]?
**A.** inactive

**Q.** And the Potency [4]?
**A.** inactive

**Q.** What about the Potency [5] of the same compound?
**A.** inactive

**Q.** What about the Potency [6] of the same compound?
**A.** inactive

**Q.** What about the Potency [8] of the same compound?
**A.** inactive

**Q.** And the Potency [9]?
**A.** inactive

**Q.** With `CN1CC(=O)N2C(Cc3c([nH]c4ccccc34)[C@H]2c2ccc3c(c2)OCO3)C1=O` (stereo partly drawn) as the compound, how does the Potency [1] read?
**A.** inactive

**Q.** What about the Potency [2] of the same compound?
**A.** inactive

**Q.** What about the Potency [3] of the same compound?
**A.** inactive

**Q.** What about the Potency [4] of the same compound?
**A.** inactive

**Q.** What about the Potency [5] of the same compound?
**A.** inactive

**Q.** What about the Potency [6] of the same compound?
**A.** inactive

**Q.** What about the Potency [7] of the same compound?
**A.** inactive

**Q.** What about the Potency [8] of the same compound?
**A.** inactive

**Q.** What about the Potency [9] of the same compound?
**A.** inactive

**Q.** And the Potency [10]?
**A.** inactive

**Q.** Which Potency [5] does the source give for `Clc1ccc(COC(Cn2ccnc2)c2ccc(Cl)cc2Cl)c(Cl)c1` (stereo not drawn) here?
**A.** 4.05 µM (active)

**Q.** What about the Potency [8] of the same compound?
**A.** 5.1 µM (active)

**Q.** What does the source list for `Cc1cc2nc3c(=O)[nH]c(=O)nc-3n(CC(O)C(O)C(O)CO)c2cc1C` (stereo not drawn)?
**A.** Potency [1]: inactive; Potency [2]: inactive; Potency [3]: inactive; Potency [4]: inactive; Potency [5]: inactive; Potency [6]: inactive; Potency [7]: inactive; Potency [8]: inactive; Potency [9]: inactive; Potency [10]: inactive

**Q.** Which Potency [1] does the source give for `C=C1c2cccc(O)c2C(O)=C2C(=O)[C@@]3(O)C(O)=C(C(N)=O)C(=O)[C@@H](N(C)C)[C@@H]3[C@@H](O)[C@H]12` here?
**A.** inactive

**Q.** And the Potency [2]?
**A.** inactive

**Q.** And the Potency [4]?
**A.** inactive

**Q.** What about the Potency [5] of the same compound?
**A.** inactive

**Q.** And the Potency [6]?
**A.** inactive

**Q.** And the Potency [7]?
**A.** inactive

**Q.** And the Potency [8]?
**A.** inactive

**Q.** What about the Potency [9] of the same compound?
**A.** inactive

**Q.** With `COc1cc2c(cc1OC)CC(=O)N(CCCN(C)C[C@H]1Cc3cc(OC)c(OC)cc31)CC2` as the compound, how does the Potency [1] read?
**A.** inactive

**Q.** What about the Potency [2] of the same compound?
**A.** inactive

**Q.** And the Potency [3]?
**A.** inactive

**Q.** And the Potency [4]?
**A.** inactive

**Q.** What about the Potency [5] of the same compound?
**A.** inactive

**Q.** And the Potency [6]?
**A.** inactive

**Q.** What about the Potency [7] of the same compound?
**A.** inactive

**Q.** And the Potency [8]?
**A.** inactive

**Q.** And the Potency [9]?
**A.** inactive

**Q.** And the Potency [10]?
**A.** inactive

**Q.** For `NS(=O)(=O)c1cc(Cl)c(Cl)c(S(N)(=O)=O)c1`, which Potency [1] is on record?
**A.** inactive

**Q.** And the Potency [2]?
**A.** inactive

**Q.** And the Potency [3]?
**A.** inactive

**Q.** What about the Potency [4] of the same compound?
**A.** inactive

**Q.** And the Potency [5]?
**A.** inactive

**Q.** And the Potency [6]?
**A.** inactive

**Q.** And the Potency [7]?
**A.** inactive

**Q.** What about the Potency [8] of the same compound?
**A.** inactive

**Q.** What about the Potency [9] of the same compound?
**A.** inactive

**Q.** And the Potency [10]?
**A.** inactive

**Q.** For `N#Cc1c(N(CC(=O)O)CC(=O)O)sc(C(=O)O)c1CC(=O)O`, which Potency [1] is on record?
**A.** inactive

**Q.** What about the Potency [2] of the same compound?
**A.** inactive

**Q.** What about the Potency [3] of the same compound?
**A.** inactive

**Q.** And the Potency [4]?
**A.** inactive

**Q.** What about the Potency [5] of the same compound?
**A.** inactive

**Q.** And the Potency [6]?
**A.** inactive

**Q.** And the Potency [7]?
**A.** inactive

**Q.** What about the Potency [8] of the same compound?
**A.** inactive

**Q.** And the Potency [9]?
**A.** inactive

**Q.** What about the Potency [10] of the same compound?
**A.** inactive

**Q.** Which results are given for `COc1c(C)c2c(c(O)c1CC=C(C)CCC(=O)OCCN1CCOCC1)C(=O)OC2`?
**A.** Potency [1]: 12 µM (active); Potency [2]: 8.49 µM (active); Potency [3]: 7.08 µM (active); Potency [4]: 8.49 µM (active); Potency [5]: 12 µM (active); Potency [6]: 10.7 µM (active); Potency [7]: 13.5 µM (active); Potency [8]: 10.7 µM (active); Potency [9]: 7.57 µM (active); Potency [10]: 8.49 µM (active)

**Q.** What does the source list for `O=C1C(CCC(O)c2ccc(F)cc2)C(c2ccc(O)cc2)N1c1ccc(F)cc1` (stereo not drawn)?
**A.** Potency [1]: inactive; Potency [2]: inactive; Potency [3]: inactive; Potency [4]: inactive; Potency [5]: inactive; Potency [6]: inactive; Potency [7]: inactive; Potency [8]: inactive; Potency [9]: inactive; Potency [10]: inactive

**Q.** With `N#CC(c1ccc(Cl)cc1)c1c(Cl)cc(-n2ncc(=O)[nH]c2=O)cc1Cl` (stereo not drawn) as the compound, how does the Potency [1] read?
**A.** inactive

**Q.** What about the Potency [2] of the same compound?
**A.** inactive

**Q.** What about the Potency [3] of the same compound?
**A.** inactive

**Q.** And the Potency [4]?
**A.** inactive

**Q.** And the Potency [5]?
**A.** inactive

**Q.** And the Potency [6]?
**A.** inactive

**Q.** What about the Potency [7] of the same compound?
**A.** inactive

**Q.** What about the Potency [8] of the same compound?
**A.** inactive

**Q.** And the Potency [9]?
**A.** inactive

**Q.** What about the Potency [10] of the same compound?
**A.** inactive

**Q.** How did the Potency [1] turn out when `CN1CCN2c3ncccc3Cc3ccccc3C2C1` (stereo not drawn) was run?
**A.** inactive

**Q.** And the Potency [2]?
**A.** inactive

**Q.** What about the Potency [3] of the same compound?
**A.** inactive

**Q.** What about the Potency [5] of the same compound?
**A.** inactive

**Q.** What about the Potency [6] of the same compound?
**A.** inactive

**Q.** What about the Potency [7] of the same compound?
**A.** inactive

**Q.** And the Potency [8]?
**A.** inactive

**Q.** And the Potency [9]?
**A.** inactive

**Q.** Which Potency [1] does the source give for `CC(C)CN(C[C@@H](O)[C@H](Cc1ccccc1)NC(=O)O[C@H]1CO[C@H]2OCC[C@H]21)S(=O)(=O)c1ccc(N)cc1` here?
**A.** inactive

**Q.** What about the Potency [2] of the same compound?
**A.** inactive

**Q.** What about the Potency [3] of the same compound?
**A.** inactive

**Q.** What about the Potency [4] of the same compound?
**A.** inactive

**Q.** What about the Potency [5] of the same compound?
**A.** inactive

**Q.** What about the Potency [6] of the same compound?
**A.** inactive

**Q.** And the Potency [7]?
**A.** inactive

**Q.** What about the Potency [8] of the same compound?
**A.** inactive

**Q.** And the Potency [9]?
**A.** inactive

**Q.** And the Potency [10]?
**A.** inactive

**Q.** Which results are given for `Fc1ccc(C(c2ccc(F)cc2)N2CCN(CC=Cc3ccccc3)CC2)cc1`?
**A.** Potency [6]: 13.5 µM (active); Potency [10]: 15.1 µM (active)
